Experimental findings from PubChem BioAssay (NCI) are described below.

Compounds without any hit were thinned out: in the full panel of roughly 83,000, 20% have a hit.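 In brief: 96-well plates, 48 h treatment, single concentration, percent growth endpoint.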 Calls of active or inactive are those of the source.

This assay concerns HL-60(TB) leukemia. Briefly: NCI-60 one-dose screen, 48 h (100 = growth as untreated, 0 = no growth, -100 = all killed). The settings on record: 10 µM unless noted. The protocol: Growth inhibition of the HL-60(TB) human tumor cell line is measured as a screen for anti-cancer activity. Cells are grown in 96 well plates and exposed to the test compound for 48 hours. Compounds are tested at a single concentration, which is 10^-5 M for most compounds. The reported endpoint is percent growth (GI% or GIPRCNT), where numbers from 0 - 100% represent growth inhibition, and numbers from -100% - 0 represent cell death. For example, a value of 40 represents 60% growth inhibition. A value of 0 means no net growth occurred over the course of the experiment. A value of -40 indicates 40% of cells at the beginning of the experiment died by the end of the experiment. A value of -100 means all cells are dead at the end of the experiment.
NCI-60 Human Tumor Cell Lines Screen was performed using the standard one-dose NCI protocol, which is described in more detail at https://dtp.cancer.gov/discovery_development/nci-60/default.htm.
Compounds with GIPRCNT values below 10 were considered active. Activity score was based on GIPRCNT using the following formula: […]
Score is 0 for GIPRCNT values of 100 or above, 50 for GIPRCNT values of 0, and 100 for GIPRCNT values of -100.
For the compound `COc1cc2c(cc1OCCCOC1=C=C=C(c3ccc4c(c3)c3cc(-c5ccc(OCCCOc6cc7c(cc6OC)C(=O)N6CCC[C@H]6C=N7)cc5)ccc3n4S(=O)(=O)c3ccc(C)cc3)C=C1)N=C[C@@H]1CCCN1C2=O`, the growth was 10.5% (inactive).
Under `O=C(OCc1ccc2c(Cl)cc(Cl)c(O)c2n1)c1cc2ccccc2[nH]1` stands -36.1% (active).
Under `C#CC#CC#CC#CC#CC#CC#CC#CC[C@@H]1OC[C@@H](COC(=O)O[C@@H](C(=O)O[C@H]2C[C@@]3(O)[C@@H](OC(=O)c4ccccc4)[C@@H]4[C@]5(OC(C)=O)CO[C@@H]5C[C@H](O)[C@@]4(C)C(=O)[C@H](OC(C)=O)C(=C2C)C3(C)C)[C@@H](NC(=O)c2ccccc2)c2ccccc2)O1` stands 2.63% (active); under `O=c1[nH]nc(-c2ccc(Cl)cc2)cc1Cc1cccc([N+](=O)[O-])c1`, 109% (inactive).
Under `O=c1c2cc(F)ccc2sc2c(N3CCNCC3)nc3ccccc3c12` stands -52% (active); under `COc1cc(OCc2cccc(-c3ccccc3)c2C)cc(OC)c1CN1CCCCC1C(=O)NCCOCCOCCN` (stereo not given), -42.4% (active); under `COc1ccc(N=C2CSc3nnc(-c4cc(F)c(Cl)cc4Cl)n3N2)cc1`, -48% (active).
As for `Cc1c(Cl)cccc1NCN1C(=O)c2ccccc2C1=O`, the growth is 113% (inactive).
In the case of `Oc1ccc(-c2nn(-c3ccccc3)cc2-c2nc3ccccc3s2)cc1`, the growth is 104% (inactive).
Next, `CCOC(=O)C(=Cc1c(-c2ccccc2)[nH]c2ccccc12)C(=O)OCC`: -52% (active).
As to `COc1ccc(/C=C2\CN(Cc3cn(CCCNc4ccnc5cc(Cl)ccc45)nn3)C/C(=C\c3ccc(OC)c(OC)c3)C2=O)cc1OC`, the growth was -38% (active).
Under `Brc1ccc(SSc2ccc(Br)cc2)cc1` stands 70.9% (inactive); under `COc1cc(C2C=C(c3cccc(NC(C)=O)c3)Nc3ncnn32)cc(OC)c1OC` (stereo not given), -35.2% (active); under `O=C(NCCNc1nccc(-c2c(-c3cccc(O)c3)nc3sccn23)n1)Nc1cc(C(F)(F)F)cc(C(F)(F)F)c1`, 97.3% (inactive).
Regarding `CN(C)CCCNC(=O)c1cncnc1Nc1ccc(OCc2cccc(F)c2)c(Cl)c1`, the growth was -60.7% (active).
Consider `COc1ccc(-c2cn[nH]c2-c2cc(OC)c(OC)c(OC)c2)cc1`, for which the growth is -21.2% (active).
`N#CC1C(=O)NC(c2ccccc2[N+](=O)[O-])c2sc3c(F)cccc3c21` (stereo not given): the growth is 82.3% (inactive).
Take `O=C1N/C(=N/N=C(c2ccccc2)c2ccccc2)S/C1=C\c1ccc(Br)cc1`: the growth is 89.1% (inactive).
Next, `Cc1ccc(NC(=S)NNC(=S)Nc2ccc(C)cc2)cc1`: 44.7% (inactive); `CC1(C)[C@@H](NOCCCN)CC[C@]2(C)[C@H]3C(=O)C=C4[C@@H]5C[C@](C)(C(=O)O)CC[C@]5(C)CC[C@@]4(C)[C@]3(C)CC[C@@H]12`: -31.3% [100 µM] (active); `COc1ccc2oc(=O)cc(CN3C(=O)S/C(=C\c4ccc(Cl)cc4)C3=O)c2c1`: 89.5% (inactive).
Next, `CCCCn1c(-c2ccc(-c3nc(-c4ccc(Cl)cc4)no3)cc2)nc(-c2ccccc2)c1-c1ccccc1`: 61.4% (inactive).
On to `CN1CCN(Cc2ccc(NC(=O)c3[nH]ncc3Nc3ccnc4ccnn34)cc2)CC1`, for which the growth is 45.5% (inactive).
Under `c1ccc(Cc2cccc[n+]2C(c2ccccc2)c2ccccc2)cc1` stands 4.63% (active); under `O=CC(OC(=O)c1ccccc1)C(OC(=O)c1ccccc1)C(COC(c1ccccc1)(c1ccccc1)c1ccccc1)OC(=O)c1ccccc1` (stereo not given), -12.3% (active); under `Cc1nc(C)c(-c2nn3c(-c4cccc(F)c4)nnc3s2)s1`, 107% (inactive).
Take `Cn1ccc2c1CC1CN(Cc3ccco3)C(=O)C1C2C(=O)O` (stereo not given): the growth is 98.8% (inactive).
Take `O=C1NC(=O)C(c2cnc3ccccn23)=C1c1cn2c3c(cc(F)cc13)CN(C(=O)N1CCCCC1)CC2`: the growth was 48.1% (inactive).
Under `COc1c(C2CC(=O)Nc3c2cnn3Cc2ccco2)cc2c(c1OC)OCO2` (stereo not given) stands -25.8% (active); under `CC(=O)OC[C@H]1OC(Sc2sc(C(=O)c3ccc(Br)cc3)c(N)c2-c2nc3ccccc3s2)[C@H](OC(C)=O)[C@@H](OC(C)=O)[C@H]1OC(C)=O` (stereo not given in full), 105% (inactive).
Next, `COc1ccc(/C=C/C(=O)c2ccc(-n3cc(CN4CCN(c5cc6c(cc5F)c(=O)c(C(=O)O)cn6C5CC5)CC4)nn3)cc2)cc1`: 85.9% (inactive); `CCCCCCCCCCC1CO1` (stereo not given): 104% (inactive); `Oc1c(-c2cc(C(F)(F)F)[nH]n2)cc(Cl)c(OCc2ccc(Cl)cc2)c1-c1ccc(Cl)c(C(F)(F)F)c1`: -10.8% (active).
Next, `COc1cc(CNS(=O)(=O)c2ccc(C)cc2)ccc1OCc1cn(-c2ccccc2)nn1`: 85.2% (inactive); `COc1ccc(-c2nc(/C=C3/C(=O)Nc4ccc(F)cc43)c3ccccn23)cc1`: 61.6% (inactive); `CCOC(=O)c1cn2ncnc(Oc3ccc(NC(=O)NCCN(C)C)c(Cl)c3)c2c1C`: 98.6% (inactive).
Take `CNc1ccc(Br)c2c1C(=O)c1ccccc1C2=O`: the growth is 97.1% (inactive).
Under `COCCn1cc(-c2nc(-c3cc4cccnc4n3C)cs2)c2cc(OC)ccc21` stands 82.6% (inactive); under `COc1cccc(NC(=O)c2sc3nc4c(cc3c2N)CCCC4)c1`, 5.68% (active).
Next, `CC(=O)O[C@]1(C)CC[C@H]2[C@H](CNCCc3ccc(Cl)cc3)C(=O)O[C@@H]2C2=C(C)C(=O)C[C@H]21`: 89.2% (inactive).
